Measured potencies and affinities stand elsewhere. Calls of active or inactive are those of the source. The rule behind the calls is not given here.
Experiment: HeLa cell cytotoxicity, dose response, cytotoxicity control, 24 h, plate reader, dry powder (AID 686928)
Conditions: series mostly up to 50 µM

Structure (SMILES)	outcome
CCn1nnnc1N	inactive
CCCCCCCCCC(=O)C(O)CC (configuration not stated)	inactive
